According to PubChem BioAssay (NCATS):
Where “and” joins values, the source holds several entries; their conditions need not be identical. Identical values can stand only once. Records with an inconclusive call do not appear. Where a call stands in place of a potency, no number is given. Calls of active or inactive are those of the source. Unless noted, calls come from the whole dose curve; as a rule, active = well fitted curve in the direction sought with a large enough effect; inconclusive = small, poorly fitted or top-dose-only effect, or another doubt; inactive = no such curve, though single readings can be large; an effect the other way counts as inactive or inconclusive.

How the values were obtained:
[1] = Cell Viability - Jurkat (AID 426;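 active = dose-dependent loss of cell ATP signal giving a full or clear fitted curve, ranked by lower potency value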;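 note: potency is the fitted concentration of half-maximal effect; cells exposed to compound for 40 hours at 37 °C before ATP read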); conditions: qHTS
Summary of the method: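 Cytotoxicity taken as drop in cellular ATP (CellTiter-Glo luminescence, 20 min room temperature) after 40 hr, 37C treatment of 5000 Jurkat Clone E6-1 cells per well; concentration-response fitted with Hill equation for AC50.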

[2] = molecular target: Mitogen-activated protein kinase 10 (Mus musculus) (UniProt Q61831); assay: JNK3 AlphaScreen Assay (AID 530; active = well fitted curve in either direction with a large enough effect, not every such curve was filed as active;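 note: kinase came from lysate of stimulated human HepG2 cells; signal reports phosphorylation of biotinylated GST-cJun 1-79 at Ser73 with 10 µM ATP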); conditions: JNK3 lysate, c-Jun phosphorylation; series mostly up to 11.4 µM
Summary of the method: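 Activity was read by AlphaScreen after JNK3-containing HepG2 lysate (cytokine pre-activated) phosphorylated biotinylated GST-cJun with 10 uM ATP at room temperature. Phospho-Ser73 cJun antibody with Protein-A acceptor beads provided detection.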

[3] = Cell Viability - LYMP2-011 (AID 969); conditions: LYMP2-011 lymphoblastoid cells viability; series mostly up to 92.2 µM; note: nearly all actives have a fitted effect of over 60% in size
Summary of the method: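 Cytotoxicity qHTS with ATP content as read-out: lymphoblastoid cells (2500/well) exposed to compound for 24 h at 37 C, then luciferase luminescence measured. Concentration-response data fitted with the standard Hill equation to give AC50.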

[4] = Cell Viability - LYMP2-007 (AID 979); conditions: LYMP2-007 lymphoblastoid cell viability; series mostly up to 92.2 µM;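 note: cells exposed to compound for 24 h before reading; nearly all actives have a fitted effect of over 60% in size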
Summary of the method: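 AC50 values come from Hill-equation fits of luminescent intracellular ATP (CellTiter-Glo, 30 min, room temperature) following 24 h compound exposure at 37 C. Cells: LYMP2-007 lymphoblastoid line, 2500 per well, in complete culture medium.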

[5] = Cell Viability - N2a (AID 540); conditions: N2a mouse neuroblastoma cell viability; activity change, negative = cytotoxicity: at 92.2 µM (top of the series); note: nearly all actives have a fitted effect of over 45% in size
Summary of the method: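 CellTiter-Glo ATP luminescence, read 20 min after reagent at room temperature, reported viability following 40 h compound treatment at 37 °C. N2a mouse neuroblastoma cells seeded 1500/well; Hill equation gave AC50.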

[6] = Cell Viability - H-4-II-E (AID 543); conditions: H-4-II-E rat hepatoma viability; series mostly up to 92.2 µM;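 note: cells exposed to compound for 40 hours; nearly all actives have a fitted effect of over 35% in size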
Summary of the method: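 CellTiter-Glo luminescence (intracellular ATP) measured after 40 h compound exposure at 37 °C in H-4-II-E rat hepatoma cells seeded at 1500/well. Values are AC50s fitted with the standard Hill equation.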

[7] = Cell Viability - SH-SY5Y (AID 544); conditions: SH-SY5Y neuroblastoma cell viability; viability change, negative = cytotoxic: at 92.2 µM (top of the series);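 note: cells exposed to compound for 40 hours; nearly all actives have a fitted effect of over 55% in size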
Summary of the method: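 Cytotoxicity measured via ATP-dependent luciferase luminescence (CellTiter-Glo) following 40 h, 37 °C exposure of 1500 SH-SY5Y cells per well. Concentration-response data were fitted with the standard Hill equation to give AC50.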

[8] = Cell Viability - LYMP2-001 (AID 921); conditions: LYMP2-001 lymphoblastoid cell viability; series mostly up to 92.2 µM; note: nearly all actives have a fitted effect of over 70% in size
Summary of the method: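 qHTS, 1536-well; lymphoblastoid cells, 24 hr compound, 37 C; ATP by CellTiter-Glo, 30 min RT; luminescence; Hill-fit AC50.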

[9] = Cell Viability - LYMP2-004 (AID 966); conditions: LYMP2-004 lymphoblastoid cell viability, qHTS; series mostly up to 92.2 µM; note: nearly all actives have a fitted effect of over 65% in size
Summary of the method: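 AC50 values come from Hill modelling of concentration-dependent loss of intracellular ATP, measured by CellTiter-Glo luminescence. Human LYMP2-004 lymphoblastoid cells (2500/well) were exposed to compound for 24 h at 37 C.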

[10] = Cell Viability - LYMP2-008 (AID 980); conditions: LYMP2-008 lymphoblastoid cell viability, qHTS; series mostly up to 92.2 µM; note: nearly all actives have a fitted effect of over 60% in size
Summary of the method: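 Cytotoxicity determined from ATP-dependent luciferase luminescence (CellTiter-Glo) following 24 h compound exposure of human lymphoblastoid LYMP2-008 cells at 37 C. Concentration-response data fitted to the Hill equation to give AC50.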

[11] = qHTS assay for small molecule antagonists of peroxisome proliferator-activated receptor delta signaling (AID 588535); conditions: HEK293T PPARd-UAS-bla, beta-lactamase FRET ratio, 18 h; 460 nm channel;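 note: cells co-treated with a PPAR-delta agonist as stimulator during compound exposure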
Summary of the method: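 Fluorescence from CCF4-loaded GeneBLAzer PPAR-delta-UAS-bla HEK293T cells (2 hrs RT loading) quantified reporter inhibition after an 18 hr, 37 C compound exposure across a titration.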

[12] = molecular target: Peroxisome proliferator-activated receptor gamma (Homo sapiens) (UniProt P37231); assay: qHTS assay for small molecule agonists of peroxisome proliferator-activated receptor gamma signaling (AID 588536; active = well fitted curve in the direction sought with a large enough effect in the signal ratio, with a control signal flat, not every such curve was filed as active; the % refers to the signal ratio); conditions: HEK293 PPARg-UAS-bla, beta-lactamase ratio, 16 h, percent of rosiglitazone response, DMSO as zero; series mostly up to 76.7 µM
Summary of the method: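 Cells were plated and held 6–6.5 h at 37 C, then compounds were added as a titration series. After a further 16 h, CCF4 dye was loaded for 2 h at room temperature and emission at 460/530 nm recorded.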

[13] = molecular target: Bile acid receptor (Homo sapiens) (UniProt Q96RI1); assay: qHTS assay for small molecule antagonists of farnesoid X receptor signaling (AID 588526; calls by dose curve); conditions: HEK293T FXR-UAS-bla, beta-lactamase ratio, antagonist mode; series mostly up to 76.7 µM
Summary of the method: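 Antagonist mode: titrated compounds tested against chenodeoxycholic acid stimulation (normalized to 50 uM CDCA and DMSO) in GeneBLAzer HEK293T cells for 16 h. Beta-lactamase read by CCF4 fluorescence; IC50 from Hill fits.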

[14] = molecular target: Peroxisome proliferator-activated receptor gamma (Homo sapiens) (UniProt P37231); assay: qHTS assay for small molecule antagonists of peroxisome proliferator-activated receptor gamma signaling (AID 588537; active = well fitted inhibition curve with a large enough effect in the signal ratio, with a control signal flat, not every such curve was filed as active; the % refers to the signal ratio;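 note: reporter cells co-stimulated with 50 nM rosiglitazone agonist during compound treatment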); conditions: HEK293 PPARg-UAS-bla, beta-lactamase ratio, antagonist mode; series mostly up to 76.8 µM
Summary of the method: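 Fluorescence at 460 and 530 nm (405 nm excitation) reported beta-lactamase cleavage of CCF4 after 2 h room-temperature loading. HEK293 reporter cells in 1% charcoal/dextran-treated FBS had received compound and rosiglitazone for 16 h.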

[15] = molecular target: Vitamin D3 receptor (Homo sapiens) (UniProt P11473); assay: qHTS assay for small molecule agonists of vitamin D receptor signaling (AID 588543; calls by dose curve); conditions: HEK293T VDR-UAS-bla, beta-lactamase ratio, 16 h; series mostly up to 76.8 µM
Summary of the method: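 qHTS in agonist mode: compound titrations stimulate a VDR-driven β-lactamase reporter in HEK293T cells over 16 h at 37 °C. Response normalized to 50 nM 1α,25-dihydroxyvitamin D3 = 100%, DMSO = 0%; Hill fitting gives EC50 and maximal response.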

[16] = qHTS assay for small molecule activators of the p53 signaling pathway (AID 651743; active = well fitted activation curve with a large enough effect in the signal ratio, not every such curve was filed as active; the % refers to the signal ratio); conditions: HCT-116 p53RE-bla, beta-lactamase FRET ratio, 16 h; activation: stronger effect = higher value
Summary of the method: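 Following 16 hours of compound exposure at 37 C, HCT-116 cells bearing the p53RE-bla reporter were loaded with LiveBLAzer B/G FRET substrate for 2 hours at room temperature and fluorescence intensity was recorded.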

[17] = qHTS assay to identify small molecules that stimulate interleukin-8 (IL-8) secretion (AID 651758; active = well fitted activation curve with a large enough effect in the signal ratio; the % refers to the signal ratio); conditions: HTRF ratio (665/615); series mostly up to 92.2 µM
Summary of the method: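 Compounds are added to THP-1 cells (2000 per well) and left 16 hrs at 37 C. A labeled anti-IL-8 antibody pair is then added, and IL-8 secretion is measured by time-resolved FRET after 1-3 hrs at room temperature.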

[18] = molecular target: Retinoic acid receptor RXR-alpha (Homo sapiens) (UniProt P19793); assay: qHTS assay for small molecule agonists of retinoid X receptor alpha signaling (AID 588544; calls by dose curve); conditions: HEK293T RXRa-UAS-bla, beta-lactamase reporter, 18 h; series mostly up to 76.7 µM
[19] = qHTS assay for small molecule agonists of the antioxidant response element (ARE) signaling pathway measured by Nrf2-dependant transcriptional activity (AID 720636; active = well fitted curve in the direction sought with a large enough effect in the repeat runs; an effect the other way counts as inactive or inconclusive); conditions: ARE-luc HepG2, Nrf2 luciferase reporter, 16 h; series mostly up to 92.4 µM
Summary of the method: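 Nrf2-dependent transcription read as ONE-Glo luciferase signal from ARE-luc HepG2 reporter cells after 16 hr compound treatment at 37 C, 5% CO2, in assay medium with 1% dialyzed FBS.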

[20] = molecular target: Tumor necrosis factor (Homo sapiens) (UniProt P01375); assay: qHTS assay to identify small molecules that stimulate Tumor Necrosis Factor-alpha (TNF-alpha) secretion (AID 651757; active = well fitted curve in the direction sought with a large enough effect in the signal ratio; the % refers to the signal ratio); conditions: Human cells, HTRF 665/615 ratio; series mostly up to 92.2 µM
Summary of the method: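 Secreted TNF-alpha quantified by TR-FRET sandwich of two labeled anti-TNF-alpha antibodies, incubated 3 hr at room temperature. Preceded by 17 hr, 37 C compound treatment of THP-1 cells at 3000 cells/well.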

Sequence of Vitamin D3 receptor (Homo sapiens) (P11473 whole entry, looked up): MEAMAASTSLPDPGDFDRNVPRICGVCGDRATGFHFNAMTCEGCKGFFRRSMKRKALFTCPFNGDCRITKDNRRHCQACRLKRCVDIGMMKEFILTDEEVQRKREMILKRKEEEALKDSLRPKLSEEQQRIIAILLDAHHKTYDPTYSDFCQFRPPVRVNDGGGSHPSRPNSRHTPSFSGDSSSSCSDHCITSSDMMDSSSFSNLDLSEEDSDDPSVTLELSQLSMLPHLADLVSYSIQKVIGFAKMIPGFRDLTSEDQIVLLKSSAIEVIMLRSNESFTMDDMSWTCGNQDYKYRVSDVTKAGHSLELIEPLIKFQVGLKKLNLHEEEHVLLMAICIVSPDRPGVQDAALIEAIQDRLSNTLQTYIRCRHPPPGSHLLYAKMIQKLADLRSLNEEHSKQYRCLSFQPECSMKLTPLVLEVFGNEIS
Sequence of Tumor necrosis factor (Homo sapiens) (P01375 whole entry, looked up): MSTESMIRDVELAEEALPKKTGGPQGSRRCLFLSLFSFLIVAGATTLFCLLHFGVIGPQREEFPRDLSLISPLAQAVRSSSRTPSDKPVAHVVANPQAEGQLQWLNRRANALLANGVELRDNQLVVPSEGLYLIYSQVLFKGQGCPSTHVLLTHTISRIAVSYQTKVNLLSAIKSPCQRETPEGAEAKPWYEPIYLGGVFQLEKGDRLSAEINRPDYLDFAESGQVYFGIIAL
Sequence of Retinoic acid receptor RXR-alpha (Homo sapiens) (P19793 whole entry, looked up): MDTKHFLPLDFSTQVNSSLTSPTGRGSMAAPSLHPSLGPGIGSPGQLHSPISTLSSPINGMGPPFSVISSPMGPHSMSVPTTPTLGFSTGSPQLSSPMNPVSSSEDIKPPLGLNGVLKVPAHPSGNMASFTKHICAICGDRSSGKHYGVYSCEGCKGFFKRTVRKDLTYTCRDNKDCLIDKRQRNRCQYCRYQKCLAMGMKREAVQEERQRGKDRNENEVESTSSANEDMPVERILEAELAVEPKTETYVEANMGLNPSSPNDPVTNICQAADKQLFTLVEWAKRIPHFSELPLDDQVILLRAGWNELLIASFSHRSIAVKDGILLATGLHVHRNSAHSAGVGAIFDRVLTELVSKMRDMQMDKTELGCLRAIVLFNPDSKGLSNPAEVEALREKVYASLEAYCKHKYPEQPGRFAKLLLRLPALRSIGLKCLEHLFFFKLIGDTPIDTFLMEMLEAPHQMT
Sequence of Peroxisome proliferator-activated receptor gamma (Homo sapiens) (P37231 whole entry, looked up): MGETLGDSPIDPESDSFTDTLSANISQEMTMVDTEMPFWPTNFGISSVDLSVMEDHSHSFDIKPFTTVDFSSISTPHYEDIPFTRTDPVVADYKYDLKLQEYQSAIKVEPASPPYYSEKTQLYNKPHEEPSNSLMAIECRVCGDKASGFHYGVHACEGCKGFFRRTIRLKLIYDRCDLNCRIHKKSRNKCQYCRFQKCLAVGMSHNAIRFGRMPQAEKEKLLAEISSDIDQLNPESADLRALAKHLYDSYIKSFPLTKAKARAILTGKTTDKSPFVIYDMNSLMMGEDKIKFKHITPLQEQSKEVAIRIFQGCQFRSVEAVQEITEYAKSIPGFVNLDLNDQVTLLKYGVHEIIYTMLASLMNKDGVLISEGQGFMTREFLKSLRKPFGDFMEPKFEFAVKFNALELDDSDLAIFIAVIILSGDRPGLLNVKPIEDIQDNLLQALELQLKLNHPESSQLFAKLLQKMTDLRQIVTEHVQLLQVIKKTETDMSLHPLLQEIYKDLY
Sequence of Bile acid receptor (Homo sapiens) (Q96RI1 whole entry, looked up): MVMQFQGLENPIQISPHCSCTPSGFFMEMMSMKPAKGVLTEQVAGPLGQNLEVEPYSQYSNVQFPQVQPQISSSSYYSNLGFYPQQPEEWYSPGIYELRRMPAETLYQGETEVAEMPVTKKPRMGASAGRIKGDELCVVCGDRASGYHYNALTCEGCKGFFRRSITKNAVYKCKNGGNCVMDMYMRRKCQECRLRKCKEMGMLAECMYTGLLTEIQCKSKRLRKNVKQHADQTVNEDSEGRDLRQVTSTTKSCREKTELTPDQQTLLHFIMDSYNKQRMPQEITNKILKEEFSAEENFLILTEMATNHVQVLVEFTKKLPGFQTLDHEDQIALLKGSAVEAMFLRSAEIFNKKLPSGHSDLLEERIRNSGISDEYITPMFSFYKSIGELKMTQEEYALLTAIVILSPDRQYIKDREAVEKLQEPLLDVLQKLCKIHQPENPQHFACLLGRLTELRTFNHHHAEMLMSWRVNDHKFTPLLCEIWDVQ

Row | SMILES | Potency [1] | Potency [2] | Potency [3] | Potency [4] | activity change, negative = cytotoxicity [5] | Potency [6] | Potency [7] | Potency [8] | Potency [9] | Potency [10] | max response [11] | outcome [12] | Potency [13] | Potency [14] | Potency [15] | activation [16] | Potency [17] | Potency [18] | Potency [19] | Potency [20]
1 | C[C@@H]1CC2(OC(O)[C@]3(C)O[C@H]23)O[C@H]2C[C@@]3(C)[C@@H]4CC[C@H]5C(C)(C)C(O[C@@H]6OC[C@@H](O)[C@H](O)[C@H]6O)CC[C@@]56C[C@@]46CC[C@]3(C)[C@@H]12 (stereo partly specified) | 41.2 µM (inactive) | inactive | inactive | inactive |  |  |  |  |  |  |  |  |  |  |  |  |  |  |  | 
2 | C1CCCNCC1 | > 92 µM (inactive) |  | inactive | inactive | -7.29% (inactive) | inactive | inactive | inactive | inactive | inactive | -36.7% | inactive |  |  |  |  |  |  |  | 
3 | Cc1ccc(S(N)(=O)=O)cc1 | > 92 µM (inactive) |  | inactive |  |  | inactive | inactive |  | inactive | inactive | 10.9% and 2.08% | inactive | inactive | inactive | inactive | -4.8% (inactive) and 0.0231% (inactive) | inactive |  |  | 
4 | CC(=O)c1ccc(Cl)c(Cl)c1Cl | > 92 µM (inactive) |  |  | inactive |  |  |  | inactive | inactive | inactive |  |  |  |  | inactive |  |  | inactive |  | 
5 | CC(C)OCC1CO1 (stereo unspecified) | > 92 µM (inactive) |  | inactive | inactive | -7.39% (inactive) |  |  | inactive | inactive | inactive | 3.66% | inactive | inactive | inactive |  | 0.641% (inactive) |  |  | inactive | 
6 | Nc1cc(C(=O)O)c(O)c(S(=O)(=O)O)c1 | > 92 µM (inactive) |  | inactive | inactive |  | inactive | inactive | inactive | inactive | inactive |  | inactive |  |  |  |  |  |  | inactive | 
7 | CC(=O)OC1CC(C)OC(C)O1 (stereo unspecified) | > 92 µM (inactive) | inactive | inactive | inactive |  | inactive |  |  | inactive |  | -8.33% and -2.28% | inactive | inactive | inactive |  |  |  | inactive | inactive | inactive
8 | OC1CCCCC1 | > 92 µM (inactive) |  | inactive |  | -3.26% (inactive) |  | inactive | inactive |  |  | 23.6% |  |  | inactive | inactive | -2.93% (inactive) | inactive |  | inactive | inactive
9 | Cc1ccc(N)cc1[N+](=O)[O-] | > 92 µM (inactive) | inactive | inactive | inactive | -8.48% (inactive) | inactive |  | inactive |  |  | 35.9% | inactive |  | inactive | inactive |  |  | inactive | inactive | 
10 | Cc1cccnc1 | > 92 µM (inactive) | inactive | inactive |  |  | inactive |  |  |  |  |  |  |  |  |  |  |  | inactive | inactive | inactive
11 | COc1cc(-c2ccc(N=C=O)c(OC)c2)ccc1N=C=O | > 92 µM (inactive) | inactive |  |  |  | inactive | inactive | inactive |  | inactive |  |  |  |  |  |  |  | inactive | inactive | 
